This is part of a sample that, as a whole, favours compounds with a hit. Of some 83,000 tested, about 20% had one in any assay.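 A percent growth of 40 corresponds to 60% growth inhibition; 0 means no net growth; -100 means all cells died. Active threshold: below 10.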 Activity calls are given as the source filed them.
Each compound was assayed on K-562 leukemia (assay: NCI-60 one-dose screen, 48 h (100 = growth as untreated, 0 = no growth, -100 = all killed)). Settings: 10 µM unless noted.
With CC(C)[C@H]1COC(=O)N1[C@@H]1C(=O)N([C@@H](CCC(=O)N2CCN(C3CCCC3)CC2)C(=O)N[C@@H]2CCCc3ccccc32)[C@@H]1/C=C/c1cccc(Cl)c1 the growth was 45.5% (inactive).
In the case of CCN=Cc1c(O)c(O)c(C(C)C)c2cc(C)c(-c3c(C)cc4c(C(C)C)c(O)c(O)c(C=NCC)c4c3O)c(O)c12, the growth is reported as 16.4% (inactive).
In the case of O=c1cc(-c2ccccc2)oc2c(O)c(O)ccc12, the growth is reported as 63.9% (inactive).
COc1ccc(C2NC(=O)C(C#N)c3c2sc2c(F)cccc32)cc1 (configuration not stated) was tested, and the growth was 14.1% (inactive).
For COc1cc(-c2nc(SCCC(C)C)nc(Nc3ccccc3)c2C#N)cc(OC)c1OC, the growth was 93.7% (inactive).
With O=C(N/N=C\c1cc(Cl)ccc1O)N/N=C/c1cc(Cl)ccc1O the growth was 18.4% (inactive).
In the case of Cc1ccc(S(=O)(=O)Oc2ccc([N+](=O)[O-])cc2[N+](=O)[O-])cc1, the growth is reported as 29% (inactive).
In the case of COCCCNc1nc(NC(=O)c2cc(OC)cc(OC)c2)cc(-c2cccnc2)n1, the growth is reported as 86.1% (inactive).
In the case of CC1(C)CC[C@]2(C(=O)O)CC[C@]3(C)C(=CC[C@@H]4[C@@]5(C)C/C(=C/c6ccco6)C(=O)C(C)(C)[C@@H]5CC[C@]43C)[C@@H]2C1, the growth is reported as 10.5% [100 µM] (inactive).
With O=C(N=c1n(-c2ccccc2)nc2n1CCN2C1=NCCN1)c1ccc(Cl)cc1 the growth was 71.9% (inactive).

Each compound was assayed on MALME-3M melanoma in the same assay as above. Settings: 10 µM unless noted.
With CC1=CCc2ccccc21 the growth was 101% (inactive).
O=C1Nc2ccccc2/C1=C/C(=O)c1ccc(N2CCCCC2)cc1 was tested, and the growth was 69.8% (inactive).
In the case of COc1ccc2nc3c(cc2c1)C(=O)CC(c1ccccc1)C3 (configuration not stated), the growth is reported as 47.7% (inactive).
For Oc1ccc(N=Nc2nccs2)c(O)c1, the growth was 92.9% (inactive).
For Cc1cc(-c2ccc(N=Nc3c(S(=O)(=O)O)cc4cc(S(=O)(=O)O)cc(N)c4c3O)c(C)c2)ccc1N=Nc1cc(S(=O)(=O)O)c2ccccc2c1O, the growth was 89% (inactive).
For C#CCNC(=O)CC[C@]1(C)[C@H]2CC[C@@H]3[C@@H]([C@@](C)(O)CCC=C(C)C)CC[C@@]3(C)[C@]2(C)CC[C@H]1C(=C)C, the growth was -73.6% [100 µM] (active).
With CC(=O)Nc1ccc2nc3ccc(NC(C)=O)cc3[n+](-c3ccccc3)c2c1 the growth was 115% (inactive).
In the case of CCN(CC)CCCCCCNc1cccc2cc(Br)cnc12, the growth is reported as 47.9% (inactive).
For COc1ccc(NC(=S)NNc2ccc(-c3ccc(OC)c(OC)c3)nn2)cc1, the growth was 112% (inactive).
For O=[N+]([O-])c1cc([N+](=O)[O-])c(NN=C(c2ccc(O)cc2)c2ccc(O)cc2)cc1Cl, the growth was -51.6% (active).
In the case of CC(C)C1=NOC(=O)C1=Cc1cn(-c2ccccc2)nc1-c1cccc([N+](=O)[O-])c1, the growth is reported as 109% (inactive).
In the case of C=C(C)[C@@H]1CC[C@]2(C(=O)NCCNCCNCCN)CC[C@]3(C)[C@H](CC[C@@H]4[C@@]5(C)CC[C@H](O)C(C)(C)[C@@H]5CC[C@]43C)[C@@H]12, the growth is reported as -100% [100 µM] (active).
In the case of O=C1COCCN1c1ccc(Nc2nc(Cl)nc(N3CCOCC3)n2)cc1, the growth is reported as 96.3% (inactive).
With Cn1cc(-c2noc(-c3cn(C)c4ncc(F)cc34)n2)c2cc(Br)ccc21 the growth was 57.5% (inactive).
With CC1(C)NCCC[C@]2(C)[C@H]3C=CC4=C5C[C@](C)(CO)CC[C@]5(C)CC[C@@]4(C)[C@]3(C)CC[C@@H]12 the growth was -82.6% [100 µM] (active).
In the case of CCCC(NC(=O)OCc1ccccc1)C(=O)O (configuration not stated), the growth is reported as 88.8% (inactive).
In the case of CC(C)C1=NOC(=O)C1=Cc1cn(-c2ccccc2)nc1-c1ccc(Cl)cc1, the growth is reported as 93.2% (inactive).
In the case of COc1cc(OC)cc(C(=O)Nc2cc(-c3cccnc3)nc(NCCCN3CCOCC3)n2)c1, the growth is reported as 110% (inactive).
With Brc1ccc2c(c1)CN(C1CCCCC1)CO2 the growth was 115% (inactive).
In the case of CC/C=C(\C)C(CCC)(CN=O)C(=O)OCC (configuration not stated), the growth is reported as 105% (inactive).
With O=C(Nc1ccc(F)cc1)c1ccccc1 the growth was 98.8% (inactive).
O=C(O)c1cccc(CN2CCN(c3cc4c(cc3F)c(=O)c(C(=O)O)cn4C3CC3)CC2)c1O was tested, and the growth was 96.3% (inactive).
For COC(=O)c1c(C)[nH]c(/C=C2\N=C(c3ccc[nH]3)C=C2OC)c1C, the growth was -69.3% (active).
In the case of C=CCCC1(C)NC(=O)NC1=O (configuration not stated), the growth is reported as 111% (inactive).
With O=[N+]([O-])c1cccc(N=NNc2cccc([N+](=O)[O-])c2)c1 the growth was 102% (inactive).
In the case of Cc1ccc(N)c(O)c1, the growth is reported as 72.4% (inactive).
In the case of CCN(CC)c1ccc2cc(NC(=O)OCCNC(=O)CCNC(=O)[C@H](CC(C)C)NC(=O)C(C)(C)NC(=O)C(C)(C)NC(=O)[C@H](CC(C)C)NC(=O)CCNC(=O)C(C)(C)NC(=O)[C@H](CC(C)C)NC(=O)CCNC(=O)[C@@](C)(CC)NC(=O)[C@H](C)NC(=O)CCNC(=O)C(C)(C)NC(=O)[C@H](C)NC(=O)[C@@H]3CCCN3C(=O)[C@@](C)(CC)NC(=O)[C@H](Cc3ccccc3)NC(=O)C3CCCN3C(=O)C(C)(C)NC(=O)C3CCCN3C(=O)C(C)(C)NC(C)=O)c(=O)oc2c1 (some centres not stated), the growth is reported as -80.4% (active).
